PubChem BioAssay AID602247 (The Scripps Research Institute Molecular Screening Center, 2012)
The whole screen tested about 360,000 compounds, of which about 80 (0.02%) were called active. The sample holds actives, similar compounds and a random draw of the others, so the mix is not that of the screen.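 How the source made its calls: active means activation above the run cutoff, the mean activation of all test compounds plus 3 SD (cut at about 40% in these data); inactive means the rest.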

Experiment: nonselective calcium activators in parental CHO-K1 cells, primary screen, counter-screen for M1 PAM project, cell-based, Fluo-8 calcium fluorescence, full deck, 1536-well (AID 602247);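 further: peak over basal fluorescence ratio in a 140 s read after ATP addition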
Conditions: parental CHO-K1, ATP EC20, Fluo-8 calcium fluorescence; at 3 µM; stronger effect = higher value; 0% at ATP EC20, 100% at ATP max

Compound | activation
O=C(CSc1nnnn1-c1ccc2c(c1)CCC2)Nc1ccc2c(c1)OCCO2 | -11.2% (inactive)
O=C1CC(C(F)(F)C(F)(F)C(F)(F)C(F)(F)F)=Nc2ccccc2N1 | 17.5% (inactive)
Cc1cccc([C@H]2[C@@H]3C=CC[C@@H](C)[C@@H]3C(=O)N2Cc2ccccc2)c1 | -0.48% (inactive)
CCOc1ccccc1N1CCN(C(=S)Nc2ccc(S(N)(=O)=O)cc2)CC1 | 17.3% (inactive)
Cc1ccc2nc(NC(=O)C3CSC4(C)CCC(=O)N34)sc2c1 (centres undefined) | -12.5% (inactive)
CCOc1cc(/C=N/NC(=O)c2c(C)nc3ccc(Cl)cn23)ccc1O | -3.92% (inactive)
COc1cc(CNc2ncn[nH]2)ccc1OCc1ccccc1C | -0.62% (inactive)
CCCC(C(=O)NC1CCCC1)N(C(=O)Cn1nnc(-c2ccc(C)o2)n1)c1cccc(O)c1 (centres undefined) | 13.1% (inactive)
COc1ccc(S(=O)(=O)N2CCN(C(=O)c3cc(C)oc3C)CC2)cc1 | 20.2% (inactive)
CC(C)NC(=O)NC(=O)CSc1nnc(-c2ccccc2F)n1N | 30% (inactive)
CC(C)(C)c1ccc(/C=C2\Oc3c(ccc(O)c3CN3CCN(CCO)CC3)C2=O)cc1 | 4.37% (inactive)
CCCCN(C(=O)c1cccc(N2C(=O)c3ccccc3C2=O)c1)c1c(N)n(CCCC)c(=O)[nH]c1=O | 11.7% (inactive)
COc1cccc(NC(=O)C(=O)c2cn(CC(=O)N3CCOCC3)c3ccccc23)c1 | -2.46% (inactive)
O=C(OCC(=O)N1CCN(C(=O)c2ccco2)CC1)c1ccccc1Cc1ccccc1 | 8.99% (inactive)
Cc1nc(C(F)(F)F)ccc1C(=O)N1CCC1(C)C(=O)NS(=O)(=O)c1ccccc1Cl (centres undefined) | 11.4% (inactive)
O=C(NC1CCCC1)C(c1ccc(N2CCOCC2)cc1)N(C(=O)c1ccco1)c1ccccc1F (centres undefined) | 4.16% (inactive)
C[C@@H]1CN([C@@H](C)CO)C(=O)c2cc(NS(C)(=O)=O)ccc2O[C@@H](C)CCCCO[C@H]1CN(C)C(=O)Nc1ccc2c(c1)OCO2 | 5.94% (inactive)
Cc1cc(C)n(-c2nnc(C)n2NC(=O)c2cccc(Cl)c2)n1 | 9.43% (inactive)
Cc1ccc(NS(=O)(=O)c2c(C)[nH]c(=O)[nH]c2=O)cc1C | 7.33% (inactive)
CCn1c(SCC(=O)Nc2ccc(OC)c(OC)c2)nnc1-c1c[nH]c2ccccc12 | 22.7% (inactive)
CCC1CCCCN1C(=S)Nc1ccc(SC(F)F)cc1 (centres undefined) | 3.06% (inactive)
CC1(C)CC2CC(C)(CN2c2ncnc3ccc(Br)cc23)C1 (centres undefined) | 17.9% (inactive)
COc1ccc(N2CC(C(=O)NCCS(=O)(=O)N3CCN(c4ccccc4)CC3)CC2=O)cc1 (centres undefined) | -1.18% (inactive)

Compound | activation
O=C1c2ccccc2C(=O)N1CCc1nn[nH]n1 | 16.6% (inactive)
CC(=O)O[C@H]1CC[C@@]2(C)[C@@H](CC[C@@H]3[C@@H]2CC[C@]2(C)[C@@H](C(C)(C)O)C[C@@H]32)C1 | 4% (inactive)
NC(=O)C1(Nc2ccc(-c3ccccc3)cc2)CCCC1 | 0.81% (inactive)
O=C1c2ccncc2C(=O)N1C1CCCCC1 | 15.5% (inactive)
COCCCNS(=O)(=O)c1cccc(S(=O)(=O)c2cccc(S(=O)(=O)NCCCOC)c2)c1 | -13.2% (inactive)
Cc1cc(C)cc(NC(=O)COC(=O)c2cc(C)oc2C)c1 | 9.08% (inactive)
CSc1ncccc1C(=O)OCc1ccc(Br)cc1 | 17% (inactive)
O=C(Nc1ccccc1)c1nnsc1S(=O)(=O)c1ccc(Cl)cc1 | -4.32% (inactive)
Cc1ccc(C(C)C)c(OCCSc2nc3ccccc3n2CC(=O)O)c1 | 1.93% (inactive)
O[C@H]1CN(Cc2cccs2)[C@@H](c2ccc(Cl)cc2)C[C@@H]1n1cc(C2CC2)nn1 | 1.81% (inactive)
Cc1ccc(OC(=O)c2cncc(Br)c2)c(C)c1 | -0.46% (inactive)
CCc1ccc(OCC(=O)NCC(c2ccc(Cl)cc2)N2CCCCC2)cc1 (centres undefined) | 11% (inactive)
Cc1c(C#N)c2ncn(CC#N)c(=O)c2n1-c1ccccc1 | 10.7% (inactive)
COC(C[C@@H](O)C[C@@H](O)[C@H](C)OCc1ccccc1)OC | 17.1% (inactive)
CC(OC(=O)CNC(=O)c1cccc(F)c1)C(=O)NC1CCCCC1C (centres undefined) | 10.1% (inactive)
CC(C)C[C@@H]1COc2cc(N3CCC[C@@H]3CO)ccc2S(=O)(=O)N1 | 4.5% (inactive)
CCC(C)NC(=O)C1CCC(=O)N1Cc1ccc(C)cc1 (centres undefined) | 19.6% (inactive)
Cc1cc(C(=O)CC#N)c(C)n1CC(F)(F)F | 13.3% (inactive)
COc1cccc(CNCc2ccc3c(c2)OCO3)c1 | 18.7% (inactive)
COc1ccc(CCN2CC(C(=O)OCC(=O)NCc3ccccc3Cl)CC2=O)cc1OC (centres undefined) | -3.82% (inactive)
Cc1ccc(C)c(NC(=O)C2CC(=O)N(C(C)C)C2)c1 (centres undefined) | 12.2% (inactive)
COc1ccc(C2=NOC(Cn3nc(C(=O)NCc4ccc5c(c4)OCO5)cc3-c3ccccc3)C2)cc1 (centres undefined) | 14.9% (inactive)
CCC(C(=O)NC1CCCC1)N(C(=O)Cn1nnc(-c2ccc(C)o2)n1)c1ccc(OC)c(OC)c1 (centres undefined) | -0.54% (inactive)

Compound | activation
CCOC(=O)C1(Cc2ccc(O)cc2)NC(c2ccccc2F)C2C(=O)N(C)C(=O)C21 (centres undefined) | 24% (inactive)
CCn1nc(C)c(/C=N/NC(=O)Cc2ccc(Cl)cc2)c1C | 10.4% (inactive)
O=C(CN1C(=O)c2ccc([N+](=O)[O-])cc2C1=O)Nc1nnc(C2CC2)s1 | 1.72% (inactive)
CC(C)C(=O)N1CC(=O)Nc2ccc(F)cc2C1c1ccc(F)cc1 (centres undefined) | 3.77% (inactive)
Cc1ccc([C@H]2N[C@]3(CCCN(Cc4ccccc4)C3=O)[C@H]3C(=O)N(Cc4ccccc4)C(=O)[C@@H]23)cc1 | 1.9% (inactive)
C=CCOc1ccccc1NC(=O)CN1C(=O)CNC1=O | 13.6% (inactive)
CCOC(=O)C1CCN(CCC(=O)Nc2cccc(C)c2)CC1 | -4.96% (inactive)
Cc1cccc(CC2(O)C(=O)Nc3ccccc32)n1 (centres undefined) | 12.3% (inactive)
COc1cc(C(=O)OC(C)C(=O)NCC2CCCCC2)cc(NC(=O)c2ccco2)c1OC (centres undefined) | 7.38% (inactive)
CC(C)COc1ccc(C(=O)OCC(=O)NCCC2=CCCCC2)cc1 | 0.12% (inactive)
Cc1ccc(-c2nnc(Nc3ccc(C(=O)N(C)C)cc3)c3ccccc23)cc1S(N)(=O)=O | -6.44% (inactive)
O=S(=O)(c1cccc(C(F)(F)F)c1)N1c2ccccc2-n2cccc2C1c1cccnc1 (centres undefined) | 10.8% (inactive)
Cn1c(=O)oc2cc(S(=O)(=O)N3CCC(C(=O)Nc4ccc(OC(F)(F)F)cc4)CC3)ccc21 | 29.6% (inactive)
O=S(=O)(NC1CCCCC1N1CCN(c2ccccc2F)CC1)c1ccccc1 (centres undefined) | 19.1% (inactive)
CCOC(=O)c1sc(N)c(C#N)c1COC(=O)C1=COCCO1 | -16.5% (inactive)
COc1ccc(S(=O)(=O)N2CN(CCc3ccc(OC)c(OC)c3)c3nc4ccccc4nc32)cc1 | 1.88% (inactive)
CC(NC(=O)CN(C)S(=O)(=O)c1ccc(F)cc1)C1CC2CCC1C2 (centres undefined) | 9.24% (inactive)
CC(=O)Nc1ccc(NC(=O)CSCc2cnn(-c3ccccc3)c2-n2cccc2)cc1 | 1.5% (inactive)
COc1ccc(O)c(C=Nc2cc(C)on2)c1 | 1.78% (inactive)
CCOC(=O)c1ccc(N2C(=O)CC(Sc3nc(O)c(CC)c(=O)[nH]3)C2=O)cc1 (centres undefined) | 11.8% (inactive)
COc1ccccc1N1CCC(N2CCN(CC(C)(C)C)C(CCO)C2)CC1 (centres undefined) | 15.1% (inactive)
CCCNC(=S)N1CCCC(c2nc3ccccc3[nH]2)C1 (centres undefined) | 14.2% (inactive)
CN1CCN(c2cc(=O)n(-c3ccc(Cl)cc3)c(=O)[nH]2)CC1 | 1.64% (inactive)

Compound | activation
Cc1ccc(Cn2cc(C(=O)NN)c(=O)c3ccc(F)cc32)cc1 | -28.1% (inactive)
COC(=O)c1cc(S(=O)(=O)NC2CCN(Cc3ccccc3)CC2)cn1C | 3.07% (inactive)
Cc1ccc(C)c(NC(=O)c2cc(-c3cc(C)cc(C)c3O)n[nH]2)c1 | -21.6% (inactive)
COC(=O)c1cccc(N(C(=O)CNC(=O)c2cccs2)C(C(=O)NCC2CCCO2)c2ccc(OC)c(OC)c2)c1 (centres undefined) | 6.05% (inactive)
Cc1c(Br)c([N+](=O)[O-])nn1C(C)C(=O)Nc1nccs1 (centres undefined) | 3.45% (inactive)
Cc1ccc(N2CCN(c3ccc(C)cc3)C2c2ccccn2)cc1 | -7.38% (inactive)
COc1ccc(OC)c(C(=O)NC(CC(N)=O)c2ccc(N3CCC(N4CCCCC4)CC3)c([N+](=O)[O-])c2)c1 (centres undefined) | 26.1% (inactive)
CCC(=O)c1ccc(OCC(=O)N(CC)CC2COc3ccccc3O2)cc1 (centres undefined) | 15.6% (inactive)
CCN(CC)Cc1cc(C(C)=O)ccc1O | -6.07% (inactive)
COCCn1c(=O)[nH]c2cc(C(=O)NCc3cccnc3)ccc2c1=O | 6.89% (inactive)
O=c1[nH]c(CCl)nc2cc(-c3ccc(Cl)cc3)sc12 | 13% (inactive)
CCCCCc1c(Cc2ccccc2)ncn1CCc1ccccc1OC | 3% (inactive)
Cc1ccc(C(=O)N[C@H](C(=O)N2CCN(c3ncccn3)CC2)C(C)C)cc1 | 21.1% (inactive)
O=C(Nc1ccc(Br)cc1F)C1CC(=O)N(C2CCCCC2)C1 (centres undefined) | 9.78% (inactive)
Cc1noc(NS(=O)(=O)c2ccc(NC(=O)c3oc4ccc(F)cc4c3C)cc2)c1C | 14.4% (inactive)
O=C(c1ccc(=O)[nH]c1)N(Cc1ccco1)C1(C(=O)NC2CCCCC2)CCCCC1 | 7.15% (inactive)
O[C@@H]1C[C@H](c2ccccc2)N(Cc2cccs2)C[C@H]1n1cc(C2CC2)nn1 | 31.2% (inactive)
O=C(Nc1ccc(Br)cc1)c1cccc(NC(=O)C2C3CC4OC(=O)C2C4C3)c1 (centres undefined) | 9.66% (inactive)
COc1cc(CCC(=O)N2CCN(c3ccccc3Cl)CC2)cc(OC)c1OC | 15.8% (inactive)
Nc1nc(SCC(=O)Nc2ccc(Cl)cc2C(F)(F)F)n[nH]1 | 5.7% (inactive)
